# Only some compounds are listed: those with a hit (about 3.6% of all), similar ones and a draw of the others.
# Peg3 prom inh: Peg3 promoter activity inhibition; inhibition, % at 20 µM; hit rate 1.7% among 360,000; HeLa PEG-Prom luciferase reporter, luminescence, overnight;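 active = inhibition of at least 50% at 20 µM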
# LGR2 antag: blocks bursicon-induced cAMP signaling via Drosophila LGR2; HEK293 LGR2, CRE-luciferase, bursicon-stimulated, 4 h; inhibition, % at 9.99 µM; hit rate 0.35% among 380,000;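 active = drop in luminescence signal, shown as inhibition above about 50% in the replicate tests, limit read from the data, passing the limit was not always enough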;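 note: agonist challenge used bursicon conditioned medium at about half maximal strength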
# KKLEB tox: reduces viability of KKLEB cystic fibrosis airway cells; hit rate 0.36% among 360,000; activity change (cytotoxicity), % at 5 µM; KKLEB CF airway cells viability, ATPlite luminescence, overnight; stronger effect = lower value; cells stimulated with P. aeruginosa culture filtrate;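 active = corrected activity change at or below -50% at 5 µM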
# HSP90 refold inh: inhibitors of HSP90 luciferase refolding in rabbit reticulocyte lysate; AID 1789; hit rate 0.91% among 290,000; luciferase refolding luminescence, 3 h; inhibition, % at 5.6 µM;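 active = inhibition above the screen-wide mean plus 3 SD, computed separately per campaign, cut at about 16% in these data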;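 note: 0% = DMSO wells and 100% = 60 µM geldanamycin wells; inhibitors lower the luminescence because luciferase stays unfolded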
# Mdm2 MdmX PPI: inhibitors of human Mdm2/MdmX interaction; inhibition, % at 8 µM; hit rate 3% among 330,000; AID 485346; SaOS-2 split-luciferase Mdm2/MdmX complementation, luminescence;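 active = inhibition of at least 50% at 8 µM in the primary screen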
# CF NFkB block: blocks PAF-induced NF-kB reporter in cystic fibrosis cells | hit rate 0.86% among 360,000 | inhibition, % at 5 µM | KKLEB NF-kB-GFP reporter, GFP fluorescence overnight;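 active = at least 50% inhibition at 5 µM, scaled per plate between neutral and stimulator controls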;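 note: PAF is a Pseudomonas aeruginosa culture filtrate used as stimulus; plate controls were PAF-stimulated DMSO wells for no effect and unstimulated DMSO wells for full effect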
# Mdm2 MdmX conf: confirmation of human Mdm2/MdmX interaction inhibitors; hit rate 55% among 10,000; shares compounds with Mdm2 MdmX PPI; inhibition, % at 8 µM; Mdm2-MdmX binding, luminescent assay; in the data active = inhibition above about 40%
# FLuc counter: counter-screen for Mdm2/MdmX inhibitors: full-length luciferase; shares compounds with Mdm2 MdmX PPI; SaOS-2 full-length luciferase counterscreen, luminescence; inhibition, % at 8 µM; hit rate 77% among 6,200;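 active = mean inhibition at 8 µM reaching about 37%, which flags the compound as non-specific, limit read from the data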;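 note: p53-null SaOS-2 cells with luciferase driven by a doxycycline-inducible promoter; compound on cells about two nights before reading with doxycycline added after day one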
# * hit, by the source's call; / = not tested or not shown; ! = a repeat was not active.
SMILES,Peg3 prom inh,LGR2 antag,KKLEB tox,HSP90 refold inh,Mdm2 MdmX PPI,CF NFkB block,Mdm2 MdmX conf,FLuc counter
CCC(=O)Nc1cccc(C(=O)/C=C/c2ccc(F)cc2)c1,99.8*,10.3,0.3,4.2,89.0*,46.8,47.9*,44.8*
C[C@H](CO)N1C[C@H](C)[C@H](CN(C)Cc2ccccc2)Oc2ccc(NC(=O)Nc3ccc(F)cc3)cc2C1=O,38.6,31.3,-13.6,/,64.6*,2.3,27.4,/
CCN1CCN(c2ccc(S(=O)(=O)N3CCCCC3)cc2NC(=O)Cc2ccccc2F)CC1,0.5,5.5,2.5,/,19.6,24.9,/,/
CCC(=O)Nc1ccc2c(c1)C(=O)N(C)C[C@H](OC)[C@@H](C)CN(C(=O)c1ccncc1)[C@@H](C)CO2,/,2.8,/,/,/,/,/,/
COCC(=O)N(C)C[C@@H]1Oc2ncc(C#Cc3ccc(OC)cc3)cc2C(=O)N([C@H](C)CO)C[C@@H]1C,/,16.2,/,/,/,/,/,/
CCCCn1c(-c2nonc2N)nc2ccccc21,11.8,/,-18.9,1.2,61.2*,28.2,45.0*,50.2*
CC(C)C[C@H](NC(=O)c1nc[nH]c1C(=O)NCc1ccc(CNC(=O)OC(C)(C)C)cc1)C(=O)OC(C)(C)C,17.2,25.2,0.7,-3.0,32.4,-8.1,/,/
CCC(=O)Nc1ccc2c(c1)C(=O)N(C)[C@@H]1CC[C@@H](CC(=O)NCC3CCCCC3)O[C@H]1CO2,/,0.8,/,/,/,/,/,/
CCN(CC)CCN(C(=O)c1ccc2c(c1)OCCO2)c1nc2cc3c(cc2s1)OCO3,-19.8,2.5,-11.4,0.7,1.6,-28.3,/,/
C[C@H](CO)N1C[C@H](C)[C@@H](CN(C)C(=O)Nc2ccc(F)cc2)OCCCC[C@H](C)Oc2ccc(NC(=O)CCC(F)(F)F)cc2C1=O,/,4.1,/,/,/,/,/,/
COC(=O)C(C(=O)Nc1ccc(OC)cc1)C1CCCCCC1 (stereo unspecified),21.7,/,-4.1,1.8,55.6*,-2.5,40.5*,65.5*
COc1cccc(/C=C2/SC(=S)N(CCC(=O)N3CCOCC3)C2=O)c1,19.3,0.2,1.4,-3.6,53.5*,29.5,15.4,/
O=C1c2cccc3cc(Br)cc(c23)C(=O)N1Nc1ccc(Br)cc1,7.5,13.2,8.1,-3.4,72.8*,-7.7,62.6*,74.4*
C[C@@H]1CCCCO[C@H](CN(C)S(C)(=O)=O)[C@H](C)CN([C@@H](C)CO)C(=O)c2cc(NS(C)(=O)=O)ccc2O1,/,-3.0,/,/,/,/,/,/
CN1[C@@H]2c3ccc(/C=C/c4ccccc4)c(=O)n3C[C@H]1[C@H](CO)[C@H]2C(=O)NC1CCCCC1,/,-5.1,/,/,/,/,/,/
C[C@@H]1CCCCO[C@@H](CN(C)Cc2ccc3c(c2)OCO3)[C@@H](C)CN([C@@H](C)CO)C(=O)c2cc(NC(=O)Nc3ccc(F)cc3)ccc2O1,/,7.6,/,/,/,/,/,/
COc1cc2c(=O)n(Cc3ccco3)c(=O)n(CC(=O)c3cccc(Br)c3)c2cc1OC,/,/,/,-2.5,50.3*,/,25.2,/
CC(C)(C)C(C(Oc1ccc(Cl)cc1)n1cncn1)n1nnnc1C(c1cccc(Cl)c1)N1CCCCC1 (stereo unspecified),/,/,/,7.7,56.8*,/,30.7,/
Cc1c(N/N=C(\C#N)C(=O)c2ccc(Cl)cc2)c(=O)n(-c2ccccc2)n1C,42.6,12.4,7.2,2.3,/,12.1,/,/
COCC(=O)Nc1c(C(=O)Nc2ccccc2OC)oc2ccccc12,-6.2,-15.0,-6.9,-1.7,-1.0,-9.2,/,/
Cn1cc([N+](=O)[O-])c(C(=O)Nc2ccc(Br)cn2)n1,14.8,-2.3,9.6,0.4,55.9*,16.2,43.5*,90.3*
N=c1ccn2c(n1)O[C@H]1[C@@H](CO)[C@H](O)O[C@H]12,30.9,-4.9,-0.5,/,69.5*,-17.8,61.2*,43.0*
CCc1ccc(/C=N/NC(=O)c2cc(-c3ccncc3)nc3ccccc23)s1,14.1,-8.6,-22.3,-4.8,52.3*,32.3,62.3*,80.4*
CCCN(C)C[C@H]1Oc2ncc(-c3ccccc3F)cc2C(=O)N([C@@H](C)CO)C[C@@H]1C,/,-14.0,/,/,/,/,/,/
C[C@H]1CN([C@@H](C)CO)C(=O)Cc2cc(NS(=O)(=O)c3cccs3)ccc2O[C@@H]1CN(C)S(=O)(=O)c1ccc(Cl)cc1,/,-1.4,/,/,/,/,/,/
Cc1ccc2[nH]c(CN3CCC(CO)(CC4CCCCO4)CC3)c(C)c2c1 (stereo unspecified),15.6,-15.6,0.9,-3.6,53.0*,11.8,29.9,/

# Screening results from PubChem BioAssay.
